# Assay results published in PubChem BioAssay (NCATS).
# Results filed as inconclusive are left out. A call without a number means that no potency is given here. A number with no mark means an inactive call. Calls of active or inactive are those of the source. Calls come from the whole dose curve; as a rule, active = well fitted curve in the direction sought with a large enough effect; inconclusive = small, poorly fitted or top-dose-only effect, or another doubt; inactive = no such curve, though single readings can be large; an effect the other way counts as inactive or inconclusive.
# Experiments:
# [1] = qHTS of pediatric cancer cell lines to identify multiple opportunities for drug repurposing: Confirmatory screen for TC32 cells (AID 1347118);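 note: cells exposed to compound for 48 h before the read; nearly all actives have a fitted effect of over 65% in size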; note: potency is the fitted concentration of half-maximal effect
# How it was run: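 qHTS, TC32, 48 h drug treatment, CellTiter-Glo luminescence as a proxy for metabolically active cells; primary top concentration 46 µM (MIPE 11-pt, NPC 8-pt); confirmatory 11-pt.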
# [2] = qHTS of pediatric cancer cell lines to identify multiple opportunities for drug repurposing: Confirmatory screen for MG 63 (6-TG R) cells (AID 1347119); note: nearly all actives have a fitted effect of over 55% in size; note: potency is the fitted concentration of half-maximal effect
# How it was run: (§1)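 Viability after 48 h compound treatment at 37C, 500-1,000 cells/well, read as ATP luminescence with CellTiter-Glo. Primary screens used 11-point (MIPE, 0.78 nM-46 µM) or 8-point (NPC, 0.59 nM-46 µM) final concentrations; follow-up screens used 11-point dilutions.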
# [3] = qHTS of pediatric cancer cell lines to identify multiple opportunities for drug repurposing: Confirmatory screen for control Hh wild type fibroblast cells (AID 1347121); note: nearly all actives have a fitted effect of over 70% in size; note: potency is the fitted concentration of half-maximal effect
# How it was run: as §1
# [4] = qHTS of pediatric cancer cell lines to identify multiple opportunities for drug repurposing: Confirmatory screen for U-2 OS cells (AID 1347122); note: nearly all actives have a fitted effect of over 65% in size; note: potency is the fitted concentration of half-maximal effect
# How it was run: as §1
# [5] = qHTS of pediatric cancer cell lines to identify multiple opportunities for drug repurposing: Confirmatory screen for RD cells (AID 1347124);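 note: cells exposed to compound for 48 h before viability readout; nearly all actives have a fitted effect of over 65% in size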; note: potency is the fitted concentration of half-maximal effect
# How it was run: as §1
# [6] = qHTS of pediatric cancer cell lines to identify multiple opportunities for drug repurposing: Confirmatory screen for Saos-2 cells (AID 1347127); note: nearly all actives have a fitted effect of over 60% in size; note: potency is the fitted concentration of half-maximal effect
# How it was run: as §1
# [7] = qHTS of pediatric cancer cell lines to identify multiple opportunities for drug repurposing: Confirmatory screen for SK-N-SH cells (AID 1347129);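 note: cells exposed to compound for 48 h before viability read; nearly all actives have a fitted effect of over 60% in size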; note: potency is the fitted concentration of half-maximal effect
# How it was run: as §1
# [8] = system: Zika virus NS2B-NS3 protease; assay: Primary screen GU AMC qHTS for Zika virus inhibitors (AID 1347154); note: nearly all actives have a fitted effect of over 70% in size; note: potency is the fitted concentration of half-maximal effect
# How it was run: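 Unlinked Zika NS2B hydrophilic domain–NS3 protease complex at 25 nM in 10 mM Tris-HCl pH 8.0, 0.01% Tween 20, with an AMC peptide substrate. Fluorescence change (340/450 nm) over 15 min at room temperature, normalized to controls, fitted to 4-parameter Hill.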
# [9] = qHTS of pediatric cancer cell lines to identify multiple opportunities for drug repurposing: Confirmatory screen for Rh41 cells (AID 1347123);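 note: 48 h compound exposure; nearly all actives have a fitted effect of over 60% in size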; note: potency is the fitted concentration of half-maximal effect
# How it was run: as §1
# [10] = qHTS of pediatric cancer cell lines to identify multiple opportunities for drug repurposing: Confirmatory screen for Rh18 cells (AID 1347125); note: nearly all actives have a fitted effect of over 55% in size; note: potency is the fitted concentration of half-maximal effect
# How it was run: as §1
# [11] = qHTS of pediatric cancer cell lines to identify multiple opportunities for drug repurposing: Confirmatory screen for Rh30 cells (AID 1347126); note: nearly all actives have a fitted effect of over 55% in size; note: potency is the fitted concentration of half-maximal effect
# How it was run: as §1
# [12] = qHTS of pediatric cancer cell lines to identify multiple opportunities for drug repurposing: Confirmatory screen for OHS-50 cells (AID 1347128);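 note: compound exposure lasted 48 h at 37 degrees C; nearly all actives have a fitted effect of over 55% in size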; note: potency is the fitted concentration of half-maximal effect
# How it was run: as §1
# [13] = system: Zika virus NS2B-NS3 protease (unlinked complex); assay: Primary screen GU Rhodamine qHTS for Zika virus inhibitors: Unlinked NS2B-NS3 protease assay (AID 1347159); note: nearly all actives have a fitted effect of over 60% in size
# How it was run: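 A qHTS format was used, with compound concentrations ranging up to 114 microM. Each compound was preincubated with 25 nM NS2B-NS3 protease, and the substrate was then added at 1.5 microM. Curves were fitted with a 4-parameter Hill model.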
# [14] = system: Zika virus NS2B-NS3 protease (linked construct); assay: Primary screen NINDS Rhodamine qHTS for Zika virus inhibitors (AID 1347160); note: nearly all actives have a fitted effect of over 55% in size
# How it was run: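 Kinetic fluorescence (Ex 480 nm, Em 540 nm) over 15 min with 1.5 microM Rhodamine110 peptide and 25 nM linked protease.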
# Furin (Homo sapiens) = Furin (Homo sapiens) (UniProt P09958); assay: Furin counterscreen qHTS for Zika virus inhibitors (AID 1347149);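 note: purified recombinant full-length human furin enzyme at 5 nM; fluorescence gain from furin cutting a BOC-RVRR-AMC peptide substrate over 15 min; top concentration of the series differs between compounds; nearly all actives have a fitted effect of over 70% in size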
# Furin (Homo sapiens), sequence (P09958 whole entry, looked up): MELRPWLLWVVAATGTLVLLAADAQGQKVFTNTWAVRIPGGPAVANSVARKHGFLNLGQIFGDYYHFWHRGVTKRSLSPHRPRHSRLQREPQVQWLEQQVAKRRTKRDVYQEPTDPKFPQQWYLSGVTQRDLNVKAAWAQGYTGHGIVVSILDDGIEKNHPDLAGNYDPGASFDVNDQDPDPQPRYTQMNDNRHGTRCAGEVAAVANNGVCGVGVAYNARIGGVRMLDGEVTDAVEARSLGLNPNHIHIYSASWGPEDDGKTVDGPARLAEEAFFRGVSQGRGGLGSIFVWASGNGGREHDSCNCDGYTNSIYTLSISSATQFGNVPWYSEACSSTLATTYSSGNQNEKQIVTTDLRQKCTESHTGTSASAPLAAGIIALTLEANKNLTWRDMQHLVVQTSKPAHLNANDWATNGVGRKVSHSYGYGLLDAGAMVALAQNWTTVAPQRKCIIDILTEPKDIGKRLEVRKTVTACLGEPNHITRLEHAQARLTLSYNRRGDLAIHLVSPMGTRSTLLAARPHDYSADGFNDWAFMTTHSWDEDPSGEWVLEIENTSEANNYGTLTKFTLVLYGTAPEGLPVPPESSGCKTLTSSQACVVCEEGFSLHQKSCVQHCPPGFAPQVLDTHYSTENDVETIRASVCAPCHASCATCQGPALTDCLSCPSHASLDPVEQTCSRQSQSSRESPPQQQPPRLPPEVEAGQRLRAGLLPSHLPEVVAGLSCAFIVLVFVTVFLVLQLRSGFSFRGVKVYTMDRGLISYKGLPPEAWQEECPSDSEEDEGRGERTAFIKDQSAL
# How it was run: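 Fluorogenic cleavage of BOC-RVRR-AMC (2 microM final, Km ~15 µM) was monitored (ex 340, em 450 nm) at 37C after 15 min RT preincubation of 5 nM furin with compounds in HEPES pH 7.0 buffer with CaCl2 and Triton X-100. Percent inhibition was fitted to a 4-parameter Hill curve.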
# [15] = system: Zika virus NS2B-NS3 protease (linked construct); assay: Confirmatory screen NINDS AMC qHTS for Zika virus inhibitors (AID 1347152);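 note: AMC fluorescence gain from cleaved Bz-Nle-KRR-AMC substrate over 15 min; top concentration of the series differs between compounds; nearly all actives have a fitted effect of over 70% in size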
# How it was run: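 Enzyme (1 nM, linked construct) was preincubated with compound for 15 minutes at room temperature in 10 mM Tris-HCl pH 8.0 with 0.01% Tween 20. Bz-Nle-Lys-Arg-Arg-AMC was then added to 10 microM, and AMC fluorescence was recorded immediately and after 15 minutes.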
# [16] = system: Zika virus NS2B-NS3 protease (unlinked complex); assay: Confirmatory screen GU AMC qHTS for Zika virus inhibitors (AID 1347153); note: nearly all actives have a fitted effect of over 70% in size
# How it was run: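 Fluorescence change (ex 340/em 450 nm) over 15 min, ~20% substrate conversion, normalized to no-inhibitor and no-enzyme controls, then Hill-fitted. Unlinked protease at 25 nM; AMC peptide 10 µM.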
SMILES,Potency [1],Potency [2],Potency [3],Potency [4],Potency [5],Potency [6],Potency [7],Potency [8],Potency [9],Potency [10],Potency [11],Potency [12],Potency [13],Potency [14],"activity change, negative = inhibition (Furin (Homo sapiens))","activity change, negative = inhibition [15]","activity, negative = inhibition [16]"
CCC(c1ccc(O)cc1)C(CC)c1ccc(O)cc1 (stereo not given),3690 nM (active),8270 nM (active),inactive,inactive,10400 nM (active),inactive,inactive,inactive,,,,,,,,,
CCC[C@H](N[C@@H](C)C(=O)N1[C@@H]2CCCC[C@H]2C[C@H]1C(=O)O)C(=O)OCC,,inactive,inactive,inactive,inactive,,inactive,inactive,inactive,,,,,,,,
CCC(=O)OCC(=O)[C@@]1(OC(=O)CC)[C@@H](C)C[C@@H]2[C@H]3CCC4=CC(=O)C=C[C@]4(C)[C@@]3(F)[C@@H](O)C[C@@]21C,,inactive,inactive,inactive,inactive,inactive,20900 nM (active),inactive,14700 nM (active),inactive,inactive,inactive,,,,,
C=CC(=O)Nc1cccc(Sc2nc(Nc3ccc(N4CCN(C)CC4)cc3)ncc2Cl)c1,737 nM (active),18500 nM (active),,16500 nM (active),5850 nM (active),16500 nM (active),9350 nM (active),inactive,10400 nM (active),16500 nM (active),9270 nM (active),14700 nM (active),inactive,inactive,,,
CN1N=C(N)c2cn([C@@H]3O[C@H](COP(=O)(O)O)[C@@H](O)[C@@H]3O)c3ncnc1c23,737 nM (active),827 nM (active),,,,1850 nM (active),1050 nM (active),inactive,1170 nM (active),329 nM (active),,1170 nM (active),,,,,
CC1CNc2c(cccc2S(=O)(=O)N[C@@H](CCCN=C(N)N)C(=O)N2CC[C@@H](C)C[C@@H]2C(=O)O)C1 (stereo not given in full),,inactive,inactive,inactive,,,inactive,inactive,inactive,inactive,20800 nM (active),inactive,,,,,
Cc1c(C(=O)Nc2ccc(N3C[C@@H](C)O[C@@H](C)C3)nc2)cccc1-c1ccc(OC(F)(F)F)cc1,,10400 nM (active),inactive,18500 nM (active),inactive,,inactive,inactive,16500 nM (active),inactive,,,inactive,inactive,,,
C[C@@H]1C[C@H]2[C@@H]3CCC4=CC(=O)C=C[C@]4(C)[C@@]3(F)[C@@H](O)C[C@]2(C)[C@@]1(O)C(=O)CO,,inactive,inactive,inactive,inactive,inactive,inactive,inactive,inactive,,inactive,inactive,,,,,
CON(C)C(=O)N1N=C(c2cc(F)ccc2F)S[C@]1(CCCN)c1ccccc1,,20.8 nM (active),inactive,46.5 nM (active),46.5 nM (active),5.9 nM (active),,inactive,18.5 nM (active),,inactive,5.2 nM (active),,,,,
CO[C@H]1/C=C\O[C@@]2(C)Oc3c(C)c(O)c4c(O)c(c(C=NN5CCN(C6CCCC6)CC5)c(O)c4c3C2=O)NC(=O)C(C)=CC=C[C@H](C)[C@H](O)[C@@H](C)[C@@H](O)[C@@H](C)[C@H](OC(C)=O)[C@H]1C,,inactive,inactive,inactive,inactive,20800 nM (active),inactive,,20800 nM (active),inactive,,,,,,,
O=c1[nH]nc(OCCCc2ccc(Cl)cc2)c(NCc2cccnc2)c1Br,,5220 nM (active),10400 nM (active),7370 nM (active),,inactive,,inactive,10400 nM (active),,,,,inactive,,,
CC1C(=O)OC2C(O)C34C5CC(C(C)(C)C)C36C(OC(=O)C6O)OC4(C(=O)O5)C12O (stereo not given),inactive,inactive,inactive,inactive,inactive,inactive,inactive,inactive,inactive,inactive,,inactive,,,,,
Nc1ccc(-c2ccc3ncc4ccc(=O)n(-c5cccc(C(F)(F)F)c5)c4c3c2)cn1,73.7 nM (active),20.8 nM (active),,185 nM (active),233 nM (active),329 nM (active),296 nM (active),inactive,36.9 nM (active),928 nM (active),329 nM (active),261 nM (active),inactive,inactive,,,
COc1ccc(-c2ccc3ncc4c(c3c2)n(-c2ccc(N3CCNCC3)c(C(F)(F)F)c2)c(=O)n4C)cn1,,32.9 nM (active),10400 nM (active),465 nM (active),185 nM (active),,132 nM (active),21500 nM (active),58.5 nM (active),414 nM (active),293 nM (active),369 nM (active),,,-10.9% [at 5.45 µM],-9% [at 5.51 µM],-4.48% [at 5.51 µM]
CC1(C)OC2CC3C4CC(F)C5=CC(=O)C=CC5(C)C4C(O)CC3(C)[C@]2(C(=O)CO)O1 (stereo not given in full),,inactive,inactive,inactive,inactive,inactive,inactive,inactive,,inactive,inactive,inactive,,,,,
N#CC(=C1Nc2ccccc2S1)c1ccnc(OCc2ccc(CN3CCOCC3)cc2)n1,,inactive,inactive,inactive,inactive,,inactive,,inactive,inactive,inactive,,,,,,
